Laboratory results as given in PubChem BioAssay (Tox21).
Unmarked numbers belong to inactive results. Records with an inconclusive call do not appear. Entries that show only a call come without a potency. Calls of active or inactive are those of the source. Unless noted, calls come from the whole dose curve; as a rule, active = well fitted curve in the direction sought with a large enough effect in the repeat runs; inconclusive = weak or mixed curves; inactive = no such curve, though single readings can be large; an effect the other way counts as inactive or inconclusive.

Legend:
[1] = qHTS assay for small molecules that induce genotoxicity in human embryonic kidney cells expressing luciferase-tagged ATAD5 (AID 651632); note: nearly all actives have a fitted effect of over 15% in size
Outline: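 Quantitative HTS in HEK293T expressing luciferase-tagged ATAD5, whose levels rise upon DNA damage. Exposure ran 16 hr at 37C and 5% CO2, with luminescence read 30 min after Amplite addition at room temperature.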

[2] = qHTS assay for small molecule agonists of the p53 signaling pathway - cell viability (AID 651633; calls by dose curve;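 note: p53RE-bla HCT reporter cells with a stable beta-lactamase p53 reporter; series mostly up to about 83 µM; nearly all actives have a fitted effect of over 30% in size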)
Outline: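 p53RE-bla cells, seeded at 4,000 per well and rested 5 h at 37 C/5% CO2, received compounds in DMSO for 16 h at 37 C. CellTiter-Glo was then added, and luminescence was read after 30 min at room temperature to gauge cytotoxicity.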

[3] = qHTS assay for small molecule disruptors of the mitochondrial membrane potential - cell viability (AID 720634; calls by dose curve;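 note: human HepG2 liver cancer cells; series mostly up to about 83 µM; nearly all actives have a fitted effect of over 20% in size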)
Outline: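 ATP-based luminescent viability readout (CellTiter-Glo, 30 min, room temperature) in HepG2 cells multiplexed with the m-MPI membrane potential dye; compound exposure lasted 1 hr at 37 C.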

[4] = qHTS assay to test for compound auto fluorescence at 535 nm (green) in HepG2 cells (AID 720675)
[5] = qHTS assay to test for compound auto fluorescence at 460 nm (blue) in HEK293 cells (AID 720678)
Outline: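 Blue read-out at excitation 405 nm and emission 460 nm follows overnight compound exposure of HEK293 cells at 37C in 5% CO2. Activity is given as auto fluorescence equivalency to triamterene.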

[6] = qHTS assay to test for compound auto fluorescence at 590 nm (red) in HEK293 cells (AID 720679)
Outline: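 Red channel, Ex/Em 540/590nm; signal expressed as equivalency to Rose Bengal sodium. HEK293, 2,000 cells/well, 10% dialyzed FBS; 23 nL compound pinned after 4-5 hr attachment; overnight 37C/5% CO2 before reading.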

[7] = qHTS assay to test for compound auto fluorescence at 460 nm (blue) in HEK293 cell free culture (AID 720681)
Outline: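 Test compounds were pinned into cell-free culture medium (DMEM with 10% FBS) and fluorescence was read directly at Ex/Em 405/460 nm. Signals were expressed as fluorescence equivalents of triamterene, with DMSO vehicle as control.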

[8] = qHTS assay to test for compound auto fluorescence at 535 nm (green) in HEK293 cell free culture (AID 720682)
Outline: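 Intrinsic compound fluorescence is measured in culture medium containing 10% FBS, with excitation at 485 nm and detection at 535 nm, referenced to fluorescein.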

[9] = qHTS assay to test for compound auto fluorescence at 590 nm (red) in HEK293 cell free culture (AID 720683)
Outline: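 Tox21 10K library compounds were pinned into cell-free DMEM with 10% FBS and fluorescence was read at excitation 540 nm. Activity is expressed as Rose Bengal sodium equivalency.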

[10] = qHTS assay to test for compound auto fluorescence at 590 nm (red) in HepG2 cell free culture (AID 720684)
Outline: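 Readout: intrinsic compound fluorescence at 590 nm emission after 540 nm excitation, scaled to Rose Bengal sodium. Matrix was cell-free MEM with 10% FBS; DMSO vehicle wells served as control.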

[11] = qHTS assay to test for compound auto fluorescence at 460 nm (blue) in HepG2 cell free culture (AID 720685)
Outline: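 Cell-free plates of MEM plus 10% FBS received 23 nL compound or DMSO vehicle; blue-channel (405/460 nm) intensity scored against triamterene as reference fluorophore.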

[12] = qHTS assay to test for compound auto fluorescence at 460 nm (blue) in HepG2 cells (AID 720687)
Outline: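 Cells (2,000/well in MEM with 10% FBS) attached overnight at 37 C, then were exposed to compound or DMSO for 1 hr at 37 C, 5% CO2. Fluorescence read at Ex/Em 405/460 nm, expressed as triamterene-equivalent signal.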

[13] = qHTS assay for small molecules that induce genotoxicity in human embryonic kidney cells expressing luciferase-tagged ATAD5 - cell viability (AID 651634; calls by dose curve; note: nearly all actives have a fitted effect of over 25% in size; note: potency is the fitted concentration of half-maximal effect)
Outline: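 After 15.5 hr incubation with compound at 37C, 5% CO2, HEK293T ATAD5-luciferase cells received CellTiter-Fluor reagent; fluorescence intensity was quantified following 30 min at 37C.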

[14] = qHTS assay for small molecule disruptors of the mitochondrial membrane potential (AID 720635); note: potency is the fitted concentration of half-maximal effect
Outline: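 HepG2 cells (2,000/well) attached overnight at 37C, then took compound for 1 hr at 37C, 5% CO2. Mito-MPS dye was added for 30 min; fluorescence was read at 490/535 nm (monomers) and 540/590 nm (aggregates).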

[15] = qHTS assay to test for compound auto fluorescence at 590 nm (red) in HepG2 cells (AID 720674)
Outline: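 Rose Bengal sodium served as the red fluorophore standard. HepG2 monolayers (overnight attachment, MEM with 10% FBS) were exposed to test compounds for 1 hr at 37 C and read at Ex 540/Em 590 nm.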

[16] = qHTS assay to test for compound auto fluorescence at 535 nm (green) in HEK293 cells (AID 720680)
[17] = qHTS assay to test for compound auto fluorescence at 535 nm (green) in HepG2 cell free culture (AID 720686)
[18] = biological target: Glucocorticoid receptor (Homo sapiens) (UniProt P04150); test: qHTS assay to identify small molecule agonists of the glucocorticoid receptor (GR) signaling pathway (AID 720691; active = well fitted activation curve with a large enough effect in the signal ratio in the repeat runs, not every such curve was filed as active; the % refers to the signal ratio)
Sequence of Glucocorticoid receptor (Homo sapiens) (P04150 whole entry, looked up): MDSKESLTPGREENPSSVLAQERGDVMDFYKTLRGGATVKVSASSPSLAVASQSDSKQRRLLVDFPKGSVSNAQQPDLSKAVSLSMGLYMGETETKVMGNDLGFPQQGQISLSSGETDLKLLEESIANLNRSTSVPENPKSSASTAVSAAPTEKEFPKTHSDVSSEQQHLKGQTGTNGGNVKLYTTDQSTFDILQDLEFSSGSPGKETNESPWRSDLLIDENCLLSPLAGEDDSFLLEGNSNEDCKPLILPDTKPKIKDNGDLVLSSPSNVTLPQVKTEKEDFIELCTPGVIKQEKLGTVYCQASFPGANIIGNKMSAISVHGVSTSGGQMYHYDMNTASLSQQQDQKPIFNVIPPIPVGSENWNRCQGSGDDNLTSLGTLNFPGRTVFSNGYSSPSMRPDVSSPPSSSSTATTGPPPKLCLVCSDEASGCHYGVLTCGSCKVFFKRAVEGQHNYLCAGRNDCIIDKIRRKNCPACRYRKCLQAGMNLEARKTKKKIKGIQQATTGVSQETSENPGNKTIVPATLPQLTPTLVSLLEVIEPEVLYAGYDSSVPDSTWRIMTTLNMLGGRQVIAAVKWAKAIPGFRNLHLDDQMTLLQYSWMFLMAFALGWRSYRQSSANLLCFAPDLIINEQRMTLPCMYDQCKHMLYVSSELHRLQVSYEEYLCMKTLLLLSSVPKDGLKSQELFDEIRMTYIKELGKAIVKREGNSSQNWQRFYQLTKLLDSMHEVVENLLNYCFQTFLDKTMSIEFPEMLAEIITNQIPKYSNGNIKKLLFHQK
Outline: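 Cells: GR-bla HeLa, endogenous GR with stably integrated GRE-beta-lactamase reporter. Treatment 18 h, 37 C, compounds delivered in DMSO. Detection via LiveBLAzer B/G FRET substrate, 2 h RT, fluorescence intensity.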

[19] = biological target: Glucocorticoid receptor (Homo sapiens) (UniProt P04150); test: qHTS assay to identify small molecule antagonists of the glucocorticoid receptor (GR) signaling pathway (AID 720692; active = well fitted inhibition curve with a large enough effect in the signal ratio in the repeat runs, not every such curve was filed as active; the % refers to the signal ratio)
Outline: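 Quantitative HTS in antagonist format: HeLa cells expressing endogenous GR and a stably integrated GRE-bla reporter, stimulated with 5 nM dexamethasone (final) alongside test compounds for 18 h.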

Row | Compound | Potency [1] | Potency [2] | outcome [3] | outcome [4] | Potency [5] | outcome [6] | Potency [7] | outcome [8] | outcome [9] | outcome [10] | Potency [11] | Potency [12] | Potency [13] | Potency [14] | outcome [15] | outcome [16] | outcome [17] | Potency [18] | Potency [19]
1 | CC(CN(CCN(CC(C)OCCO)CC(C)OCCO)CC(C)OCCO)OCCO (stereo unspecified) | inactive | inactive | inactive | inactive | inactive | inactive | inactive | inactive | inactive | inactive | inactive | inactive |  |  |  |  |  |  | 
2 | CNC1CCCN(c2c(F)cc3c(=O)c(C(=O)O)cn(C4CC4)c3c2OC)C1 (stereo unspecified) | inactive |  | inactive | inactive | inactive | inactive | inactive | inactive | inactive | inactive | inactive |  | inactive | inactive | inactive | inactive | inactive |  | 
3 | C=CCOC(=O)COCCC(C)C | inactive |  | inactive |  | inactive | inactive | inactive | inactive | inactive | inactive |  | inactive | inactive |  | inactive | inactive | inactive | inactive | 
4 | CC(C)(C)CCCCCCOC(=O)c1ccccc1C(=O)OCCCCCCC(C)(C)C | inactive |  | inactive | inactive | inactive | inactive | inactive | inactive | inactive | inactive | inactive | inactive | inactive |  | inactive | inactive |  | inactive | 
5 | COc1cc(C(C)=O)ccc1OCCCN1CCC(c2noc3cc(F)ccc23)CC1 | inactive | inactive | inactive | inactive | inactive |  | inactive | inactive | inactive | inactive | inactive |  | inactive |  |  | inactive | inactive | inactive | inactive
6 | CC(CCc1ccc(O)cc1)NCCc1ccc(O)c(O)c1 (stereo unspecified) | inactive | inactive | inactive |  | inactive | inactive | inactive | inactive | inactive | inactive |  | inactive | inactive |  | inactive | inactive |  | inactive | inactive
7 | CCCCOC(=O)CCCCC(=O)OCCCC | inactive | inactive | inactive |  | inactive | inactive | inactive | inactive | inactive | inactive | inactive |  | inactive |  | inactive |  | inactive | inactive | inactive
8 | O=C(c1ccccc1)C1CCC1 | inactive | inactive | inactive | inactive | inactive | inactive | inactive | inactive | inactive | inactive |  | inactive |  | inactive | inactive | inactive | inactive |  | 
9 | CCN(Cc1cccc(S(=O)(=O)O)c1)c1ccc(C(=C2C=CC(=[N+](CC)Cc3cccc(S(=O)(=O)O)c3)C=C2)c2ccc(O)cc2S(=O)(=O)[O-])cc1 | inactive |  |  | inactive | inactive | inactive | inactive | inactive | inactive | inactive | inactive | inactive | 33.1 µM (active) |  | inactive | inactive | inactive | inactive | inactive
10 | COc1ccc(/C=C/C(=O)c2ccc(OC)cc2OC)cc1 | inactive | inactive | inactive | inactive | inactive | inactive | inactive | inactive | inactive | inactive | inactive | inactive |  | 13.3 µM (active) | inactive | inactive | inactive | inactive | 
11 | CN1C(CSCC(F)(F)F)Nc2cc(Cl)c(S(N)(=O)=O)cc2S1(=O)=O (stereo unspecified) | inactive |  | inactive | inactive | inactive | inactive | inactive | inactive | inactive | inactive |  | inactive | inactive | inactive | inactive | inactive | inactive | inactive | inactive
